Results with a measured potency or affinity are listed apart. Active and inactive are the calls of the source.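 Rule for the calls: active = cell killing, meaning signal decrease, with fitted half-maximal dose at or below ten times the top valid tested dose; inconclusive = poor fit, or flat curve with 30 to 70% signal loss; inactive = the rest.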
Assay: ATP-based viability loss in HeLa cells – cell-based, CellTiter-Glo luminescence, cherry-pick samples, cytotoxicity control for MITF activator project, dose response (AID 540259);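 note: 0% = DMSO neutral control and -100% = mitoxantrone positive control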
Conditions: 24 h; series mostly up to 35 µM; activity change, negative = cytotoxicity: at the top concentration
In the case of `COc1ccc(Br)c(C(=O)Nc2nc3ccccc3[nH]2)c1`, the “activity change, negative = cytotoxicity” value is reported as -2.95% (inactive). With `CC(=O)c1cnc2nc(SCc3ccccc3)nn2c1C` the “activity change, negative = cytotoxicity” value was 17.8% (inactive). For `CCN(CC)C(=O)CCc1nnc(Cc2cccc(C(F)(F)F)c2)o1`, the “activity change, negative = cytotoxicity” value was -0.229% (inactive). For `c1ccc(CSCc2cn3ccsc3n2)cc1`, the “activity change, negative = cytotoxicity” value was 4.42% (inactive). In the case of `Cc1cccc(NC(=O)c2sc3nc(N)c(C#N)cc3c2N)c1`, the “activity change, negative = cytotoxicity” value is reported as -3.44% (inactive). In the case of `O=C1OC(c2ccccc2)=C/C1=C/N1CCCCC1`, the “activity change, negative = cytotoxicity” value is reported as 7.7% (inactive). For `N#Cc1c(-c2ccc(Cl)cc2)ccn2nc(C3CCCCC3)nc12`, the “activity change, negative = cytotoxicity” value was -3.42% (inactive). In the case of `O=C(c1cc(COc2ccc(F)cc2Cl)on1)N1CCCCCC1`, the “activity change, negative = cytotoxicity” value is reported as -8.23% (inactive). In the case of `Cc1ccnc(NC(=O)C2CC(=O)N(Cc3ccccc3)C2)c1` (stereo unspecified), the “activity change, negative = cytotoxicity” value is reported as 18.2% (inactive). In the case of `COc1ccc(NC(=O)CCCn2c(=O)oc3ccccc32)cc1Cl`, the “activity change, negative = cytotoxicity” value is reported as 6.66% (inactive). With `COc1ccc(/C=C2\CCn3c2nc2ccccc2c3=O)cc1OC` the “activity change, negative = cytotoxicity” value was 11.3% (inactive). In the case of `C=CCNC(=O)c1ccc2nc(Cc3ccc(OC)cc3)oc2c1`, the “activity change, negative = cytotoxicity” value is reported as 12.1% (inactive). For `CC(C)(C)C(=O)OCc1nc(-c2ccc(F)cc2)cs1`, the “activity change, negative = cytotoxicity” value was 10% (inactive). With `CC(=O)c1cnc2c(-c3cccc(Br)c3)cnn2c1C` the “activity change, negative = cytotoxicity” value was -3.45% (inactive). For `COC(=O)Cc1ccc(NC(=O)c2ccc(C)c(C)c2)cc1`, the “activity change, negative = cytotoxicity” value was 0.895% (inactive). In the case of `CN1C(=O)C2C=CC1C1C(=O)N(c3ccccc3)C(=O)C21` (stereo unspecified), the “activity change, negative = cytotoxicity” value is reported as 15.4% (inactive). With `O=C(Oc1ccc2ccccc2c1Cl)N1CCCCCC1` the “activity change, negative = cytotoxicity” value was -3.74% (inactive). In the case of `Cc1ccc(CONC(=O)c2ccc(C)cc2)cc1`, the “activity change, negative = cytotoxicity” value is reported as 22% (inactive). In the case of `COc1ccc(NC(=O)C2Cc3ccccc3O/C2=N\O)cc1` (stereo unspecified), the “activity change, negative = cytotoxicity” value is reported as 4.44% (inactive). In the case of `O=C(O)c1ccc(-c2nc(-c3ccc(Cl)cc3)cs2)cc1`, the “activity change, negative = cytotoxicity” value is reported as -7.11% (inactive). In the case of `CC(C)(C)c1ccc(C(=O)NCc2ccccc2)cc1`, the “activity change, negative = cytotoxicity” value is reported as -4.79% (inactive). With `Cc1ccc2cc(/C=N/Nc3ccc(C(=O)O)cc3)c(Cl)nc2c1` the “activity change, negative = cytotoxicity” value was 1.67% (inactive). With `Cc1noc(N)c1C(=O)Nc1ccc(C(C)(C)C)cc1` the “activity change, negative = cytotoxicity” value was -8.76% (inactive). For `N#C/C(C(=O)N1CCCCC1)=C1\Nc2ccccc2S1`, the “activity change, negative = cytotoxicity” value was 9.85% (inactive). For `Oc1oc(-c2ccccc2)nc1C=NCc1ccccc1`, the “activity change, negative = cytotoxicity” value was 4.32% (inactive). With `FC(F)(F)c1ccnc(Oc2ccc(C3=NCCS3)cc2)c1` the “activity change, negative = cytotoxicity” value was 0.775% (inactive). With `O=C(CC1CCCC1)Nc1ccc(Br)cc1` the “activity change, negative = cytotoxicity” value was -3.11% (inactive). In the case of `Cc1[nH]n(-c2cccc(Cl)c2)c(=O)c1C=NCC(C)C`, the “activity change, negative = cytotoxicity” value is reported as 11% (inactive). For `O=c1c(-c2ccc(O)cc2)coc2cc(O)cc(O)c12`, the “activity change, negative = cytotoxicity” value was 3.81% (inactive). For `Cc1ccc(NC(=O)N2CCc3ccccc3C2)cc1C`, the “activity change, negative = cytotoxicity” value was 9.08% (inactive). For `O=C(Cc1ccccc1)Nc1nc(-c2cccs2)cs1`, the “activity change, negative = cytotoxicity” value was -7.3% (inactive). In the case of `COc1cc(SC)ccc1C(=O)NCC1CCCCC1`, the “activity change, negative = cytotoxicity” value is reported as -6.12% (inactive). With `Nc1nc(COc2ccc3ccccc3c2)cs1` the “activity change, negative = cytotoxicity” value was 4.74% (inactive). With `Cn1ccs/c1=N\C(=O)Nc1ccccc1` the “activity change, negative = cytotoxicity” value was 2.38% (inactive). With `Clc1ccc(-c2cnnc(-c3ccccn3)n2)cc1` the “activity change, negative = cytotoxicity” value was 6.06% (inactive). For `c1ccc(CSCc2nc3ccccc3[nH]2)cc1`, the “activity change, negative = cytotoxicity” value was 11.5% (inactive).
